The full list was thinned out, with hits kept by preference.
FBPA Giardia inh: qHTS Assay for Inhibitors of Fructose-1,6-bisphosphate Aldolase from Giardia Lamblia; A8B2U2; purified Giardia FBPA; Potency, µM (doses to about 59.6 µM), hits mostly inhibitors; actives 0.71% (n = 290,000); AID 2451, 2010; further: nearly all actives have a fitted effect of over 55% in size
Target sequence (A8B2U2 whole entry, looked up): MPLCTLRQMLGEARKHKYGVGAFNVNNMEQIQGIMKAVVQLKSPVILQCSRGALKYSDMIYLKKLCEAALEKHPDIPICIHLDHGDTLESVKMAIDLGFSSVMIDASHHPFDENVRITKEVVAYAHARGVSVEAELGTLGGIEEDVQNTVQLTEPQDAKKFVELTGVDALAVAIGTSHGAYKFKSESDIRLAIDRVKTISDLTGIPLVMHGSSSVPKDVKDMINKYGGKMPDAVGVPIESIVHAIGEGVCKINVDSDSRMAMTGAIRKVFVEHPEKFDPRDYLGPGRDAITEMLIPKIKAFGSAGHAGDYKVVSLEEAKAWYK
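Giardia FBPA (40 nM reagent) was preincubated 10 min at RT with compound (up to 57.5 uM final), then substrate plus GAPDH/TPI/NAD/arsenate coupling system with diaphorase/resazurin was added; resorufin fluorescence (525/598 nm) was read after 20 min.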
TbPYK inhibitor: qHTS of Trypanosoma Brucei Inhibitors; pyruvate kinase (Trypanosoma brucei), Q57TT1; TbPYK enzyme, Kinase-Glo Plus ATP luminescence, 45 min; Potency, µM (highest dose often 76.8 µM), hits mostly inhibitors; actives 0.12% (n = 410,000); AID 624173, 2012; further: nearly all actives have a fitted effect of over 50% in size
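TbPYK + substrate in 50 mM TEA pH 7.2, 100 mM KCl, 10 mM MgCl2, 0.05% BSA, 0.01% Tween-20; cpd pinned; ADP 130 uM final; 45 min RT; Kinase-Glo Plus 10 min; luminescence endpoint.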
Shiga toxin inh: A qHTS for Small Molecule Inhibitors of Shiga Toxin | Vero cells, Shiga toxin protein synthesis inhibition reporter | inhibition, % at 38.7 µM | actives 9.2% (n = 290,000); in the data active means inhibition mostly above about 28%, no sharp cut-off; inactive means mostly below about 43%
Cycloheximide cs: Cycloheximide Counterscreen for Small Molecule Inhibitors of Shiga Toxin. actives 12% (n = 300,000). max response, %. cell reporter, cycloheximide protein synthesis inhibition counterscreen. AID 2314, 2010; in the data active means max response mostly above about 13%, no sharp cut-off; inactive means mostly below about 14%; further: read at 38.3 µM for the half of the compounds with a filed dose
Sm TGR inh: qHTS Assay for the Inhibitors of Schistosoma Mansoni Peroxiredoxins; Schistosoma mansoni thioredoxin glutathione reductase (TGR), Q962Y6; purified TGR, DTNB reduction, TNB absorbance 405 nm; Potency, µM (series often up to 114 µM), usual class: inhibitors; actives 3% (n = 360,000); AID 485364, 2010; further: nearly all actives have a fitted effect of over 60% in size
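First, TGR (20 nM dispensed) and NADPH were mixed with compound. Second, a 15 min room-temperature incubation followed. Third, further NADPH and then DTNB were added to start the reaction. Finally, TNB absorbance was monitored kinetically.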
LmPK inhibitor: qHTS Assay for Inhibitors of Leishmania Mexicana Pyruvate Kinase (LmPK); Q27686; purified LmPK, Kinase-Glo ATP luminescence, 1 h; Potency, µM (highest dose often 57.5 µM), hits mostly inhibitors; actives 0.37% (n = 290,000); AID 1721, 2009
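qHTS format; LmPK 0.1 nM; substrates PEP 0.5 mM and ADP 0.1 mM. One-hour room-temperature incubation, then coupled luciferase luminescence; 0.5 nM enzyme wells mark activation.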
Hits are given with their value; – = inactive; ? = inconclusive; · = no result given; [ ] = remark or other dose. Unless noted, the call rests on the fitted dose curve; in most records, active means well fitted curve in the direction sought with a large enough effect; inconclusive means small, poorly fitted or top-dose-only effect, or another doubt; inactive means no such curve, though single readings can be large; an effect the other way counts as inactive or inconclusive.

SMILES	FBPA Giardia inh	TbPYK inhibitor	Shiga toxin inh	Cycloheximide cs	Sm TGR inh	LmPK inhibitor
COc1ccccc1CN=C1Nc2ccccc2CS1	–	–	81.8	29.9	–	–
COc1ccc2c(c1)c1ncn(CCN3CCCC3)c(=O)c1n2C	–	–	–	–	–	–
COc1ccc(CN2CN=C(Nc3nc4ccccc4s3)NC2)cc1	–	–	–	–	–	–
Cc1ccc(Cl)cc1-n1nnc(-c2nc(-c3ccc4c(c3)OCO4)no2)c1C	·	–	·	·	–	·
CCS(=O)(=O)C1=NN2C(=N)/C(=C\c3ccc(OC(=O)c4ccco4)c(Br)c3)C(=O)N=C2S1	–	·	–	–	45µM	–
Cc1ccc(-c2cccc(CN3CCN(C(C)C)C(CCO)C3)c2)o1 (stereo not drawn)	–	–	–	–	35µM	–
Cc1cc(NC(=O)Nc2cccs2)no1	–	–	–	16	–	–
CCCCc1nc2c(c3c1C[C@H](C)OC3)CN(C(=O)NCCCC(=O)OCC)CC2	–[12.9 µM]	·	·	·	·	–[11.5 µM]
CS(=O)c1ccccc1-c1nc(-c2cccc(Cl)c2)no1 (stereo not drawn)	–	–	–	53.0	–	–
COc1ccccc1C(=O)Nc1cccc(C(=O)c2ccccc2)c1	–	–	–	13	–	–
CCOC(=O)c1c(C)oc(=O)c(CC)c1O	·	–	·	·	·	·
Cc1cc(C)n(CC(O)COc2ccccc2C)n1 (stereo not drawn)	–	–	–	–	·	–
Cc1cccc(C(=O)NNC(=O)Nc2ccccc2)c1	–	–	–	–	–	–
COc1cc(CNn2c(C)n[nH]c2=S)cc(Cl)c1OCC(=O)NC(C)(C)C	–	?	–	11	–	–
CCOc1ccc2cc(C#N)c(SCC(=O)N3CCOCC3)nc2c1	–	–	101.0	30.0	–	–
COc1ccc(CN(C)c2ccc(-c3nc(C)no3)cc2[N+](=O)[O-])cc1	·	–	·	·	–	·
O=C(NCCSc1ccccc1)c1ccccc1	–	–	114	31	–	–
Cc1ccc2nc(NCCN)c3ncc(C)n3c2c1	–	·	–	–	·	·
CC(=O)Nc1ccc(N(C(=O)c2cnccn2)C(C(=O)NC2CCCCC2)c2ccc(O)cc2)cc1 (stereo not drawn)	–	–	–	–	16µM	–
Cc1sc2ncn(-n3c(C)ccc3C)c(=O)c2c1C	–	–	–	–	?	–
CCOc1ccccc1NC(=O)NCCn1c(=O)oc2ccc(C)cc21	·	–	·	·	–	·
CC(=O)Nc1ccc(S(=O)(=O)N2CCN(C(=O)C3COc4ccccc4O3)CC2)cc1 (stereo not drawn)	·	–	–	–	–	–
Oc1cc(Nc2ccc(N3CCCCC3)cc2)cc2cccnc12	·	·	·	·	–	·
CCCCOc1ccc(C(=O)Nc2cccc(-c3nc4cccnc4s3)c2)cc1	·	–	·	·	–	·
COc1ccc2c(c1)OCC1=C2CCC2(C)C(=O)CC=C12 (stereo not drawn)	?	·	–	–	20µM	–
SMILES	FBPA Giardia inh	TbPYK inhibitor	Shiga toxin inh	Cycloheximide cs	Sm TGR inh	LmPK inhibitor
COC(=O)c1cccc(NC(=O)c2cccnc2C(=O)O)c1C	?	–	59	29	–	–
CCOc1ccc(C(=O)c2ccc(O)c(O)c2O)cc1	16µM	·	·	·	·	·
Cc1cccc(C)c1NC(=S)NC(=O)c1cccc(Cl)c1	·	–	·	·	·	·
Cc1nnc(SCc2nnc(-c3ccccc3Br)o2)n1-c1ccccc1	–	–	–	–	–	–
CCOc1ccc(NC(=O)CSc2ccc(-c3cccnc3)nn2)cc1	·	–	–	–	–	–
N#Cc1ccc(-c2cccs2)nc1SCc1ccc(Cl)cc1Cl	·	–	·	·	–	·
Cc1cccc2[nH]c(SCC(=O)N3CCOCC3)nc12	–	–	109	–	·	–
CC(C)c1ccc(NC(=O)c2ccccc2NC(=O)C2CC=CCC2C(=O)O)cc1 (stereo not drawn)	·	–	60.2	33.4	–	–
